Compounds without any hit were thinned out: in the full panel of roughly 83,000, 20% have a hit.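 Plates (96-well) were seeded with cells, treated with compound at one concentration, and incubated for 48 hours before percent growth was determined.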 A number with no mark means an inactive call. Activity calls are given as the source filed them. Rule for the calls: active = growth percent below 10; inactive = the rest.

For seven compounds, growth results are on record in PubChem BioAssay (NCI).

Among the test systems are HCT-15 colon; HT29 colon; SNB-75 CNS; SNB-19 CNS; U251 CNS; PC-3 prostate; SK-MEL-5 melanoma; UACC-62 melanoma; LOX IMVI melanoma; SK-MEL-28 melanoma; SK-MEL-2 melanoma; EKVX NSCLC; SN12C renal; UO-31 renal; TK-10 renal; ACHN renal; CAKI-1 renal; A498 renal; CCRF-CEM leukemia; MOLT-4 leukemia.
What all share (assay): NCI-60 one-dose screen, 48 h (100 = growth as untreated, 0 = no growth, -100 = all killed)
What all share (settings): 10 µM unless noted

For `COc1ccc2[nH]cc(C(c3cc(F)cc(F)c3)c3c[nH]c4ccc(OC)cc34)c2c1`, the growth is 65.2% in the assay on HCT-15 colon; 81.5% in the assay with HT29 colon; 85.9% with SNB-75 CNS; 82.9% with SNB-19 CNS; 86.8% in the assay on U251 CNS; 50.2% with PC-3 prostate. The growth was 91.7% with SK-MEL-5 melanoma; 85.5% with UACC-62 melanoma; 67.3% with LOX IMVI melanoma; 105% with SK-MEL-28 melanoma; 62.5% with SK-MEL-2 melanoma; 88.4% with EKVX NSCLC. Also, the growth in the assay with SN12C renal is 87.3%; with UO-31 renal it was 44.2%; with TK-10 renal, 124%; in the assay on ACHN renal, 82.9%; with CAKI-1 renal it was 101%; in the assay on A498 renal it was 77.8%. Besides, the growth was 60.1% in the assay on CCRF-CEM leukemia and 37.4% in the assay on MOLT-4 leukemia.

On to `CCOC(=O)/C=C1\S/C(=N\Nc2cc(=O)[nH]c3ccc(Cl)cc23)N(c2ccccc2)C1=O`, for which the growth in the assay on HCT-15 colon is 74.5%; in the assay on HT29 colon it was 102%; in the assay with SNB-75 CNS, 87.5%; in the assay on SNB-19 CNS, 90.6%; in the assay on U251 CNS, 89.9%; in the assay on PC-3 prostate it was 85.4%. Besides, the growth in the assay with SK-MEL-5 melanoma was 98.9%; in the assay with UACC-62 melanoma it was 89.4%; with LOX IMVI melanoma, 84.4%; in the assay with SK-MEL-28 melanoma it was 101%; in the assay on SK-MEL-2 melanoma, 105%; in the assay with EKVX NSCLC, 100%. Also, the growth with SN12C renal is 93.1%; in the assay with UO-31 renal, 75.2%; with TK-10 renal, 107%; in the assay with ACHN renal it was 91.6%; in the assay on CAKI-1 renal, 83.3%; in the assay with A498 renal it was 115%. The values for the growth in the assay on CCRF-CEM leukemia and in the assay on MOLT-4 leukemia were 3.19% (active) and 21%, respectively.

On to `CS(=O)(=O)c1cccc(-c2c(-c3cccc(OS(N)(=O)=O)c3)nc3sccn23)c1`, for which the growth with HCT-15 colon is 104%; in the assay on HT29 colon it was 107%; in the assay with SNB-75 CNS, 70.8%; with SNB-19 CNS, 97.5%; in the assay with U251 CNS it was 100%; in the assay on PC-3 prostate it was 106%. Further, the growth with SK-MEL-5 melanoma is 96.6%; in the assay on UACC-62 melanoma it was 94%; in the assay with LOX IMVI melanoma, 95.6%; in the assay on SK-MEL-28 melanoma it was 112%; with SK-MEL-2 melanoma, 117%; in the assay with EKVX NSCLC, 95.3%. The growth in the assay with SN12C renal is 102%; in the assay on UO-31 renal, 75.5%; in the assay with TK-10 renal, 108%; in the assay on ACHN renal, 99.2%; in the assay on CAKI-1 renal, 81.2%; in the assay with A498 renal, 100%. For the same compound, the growth in the assay with CCRF-CEM leukemia was 107%; with MOLT-4 leukemia it was 105%.

Consider `Cn1c(=O)c2c(nc(NC3=NS(=O)(=O)c4ccccc43)n2CC(=O)N2CCc3ccccc32)n(C)c1=O`, for which the growth in the assay on HCT-15 colon is 101%; in the assay on HT29 colon, 101%; in the assay on SNB-75 CNS it was 94.9%; in the assay with SNB-19 CNS it was 101%; with U251 CNS, 101%; in the assay with PC-3 prostate, 104%. The growth with SK-MEL-5 melanoma was 101%; in the assay on UACC-62 melanoma it was 97.6%; in the assay with LOX IMVI melanoma it was 91.2%; with SK-MEL-28 melanoma, 105%; with SK-MEL-2 melanoma it was 106%; in the assay with EKVX NSCLC, 102%. Besides, the growth with SN12C renal was 96.9%; in the assay with UO-31 renal it was 75.9%; in the assay with TK-10 renal, 108%; in the assay on ACHN renal, 102%; in the assay on CAKI-1 renal, 92.7%; with A498 renal, 58.9%. Further, the values for the growth in the assay on CCRF-CEM leukemia and in the assay on MOLT-4 leukemia were 101% and 112%, respectively.

Regarding `Oc1c(Cl)cc(Cl)c2ccc(Cn3cc(-c4cc(C(F)(F)F)cc(C(F)(F)F)c4)nn3)nc12`, the growth in the assay on HCT-15 colon is 12.5%; in the assay with HT29 colon it was 53.4%; in the assay with SNB-75 CNS, 62.3%; in the assay on SNB-19 CNS, 94%; with U251 CNS, 105%; with PC-3 prostate, 74.8%. Also, the growth in the assay with SK-MEL-5 melanoma was 92.6%; in the assay on UACC-62 melanoma it was 64.8%; with LOX IMVI melanoma, -10.3% (active); in the assay on SK-MEL-28 melanoma, 46%; in the assay on SK-MEL-2 melanoma, 89.9%; in the assay with EKVX NSCLC, 80.9%. The growth in the assay with SN12C renal was 65.4%; with UO-31 renal, 57%; in the assay on TK-10 renal it was 96.7%; in the assay on ACHN renal, 11.4%; in the assay with CAKI-1 renal, 13.8%; in the assay on A498 renal it was 103%. Also, the growth is 4.83% (active) in the assay with CCRF-CEM leukemia and 2.95% (active) in the assay with MOLT-4 leukemia.

For the compound `Cc1c(-n2nnc(-c3nc4ccccc4s3)c2N)c(=O)n(-c2ccccc2)n1C`, the growth in the assay with HCT-15 colon was 98.3%; with HT29 colon, 100%; in the assay on SNB-75 CNS, 83.1%; in the assay on SNB-19 CNS, 99.9%; with U251 CNS, 101%; with PC-3 prostate it was 98.2%. Moreover, the growth in the assay with SK-MEL-5 melanoma was 99.6%; in the assay on UACC-62 melanoma it was 93.3%; in the assay with LOX IMVI melanoma, 93.1%; in the assay with SK-MEL-28 melanoma, 111%; with SK-MEL-2 melanoma, 107%; in the assay on EKVX NSCLC, 101%. For the same compound, the growth with SN12C renal is 108%; in the assay on UO-31 renal it was 73.9%; with TK-10 renal, 109%; in the assay with ACHN renal, 100%; in the assay on CAKI-1 renal it was 87%; in the assay with A498 renal it was 112%. Moreover, the values for the growth in the assay on CCRF-CEM leukemia and with MOLT-4 leukemia were 107% and 98.3%, respectively.

As for `O=c1c2cc(-c3ccccc3)sc2nc2sc(-c3ccccc3)nn12`, the growth in the assay on HCT-15 colon was 103%; in the assay on HT29 colon, 93.3%; in the assay on SNB-75 CNS, 113%; in the assay on SNB-19 CNS, 102%; in the assay with U251 CNS it was 92.1%; in the assay with PC-3 prostate it was 95.1%. Further, the growth with SK-MEL-5 melanoma was 100%; with UACC-62 melanoma, 109%; in the assay on LOX IMVI melanoma, 107%; in the assay on SK-MEL-28 melanoma it was 107%; with SK-MEL-2 melanoma it was 107%; with EKVX NSCLC, 97.4%. The growth in the assay on SN12C renal is 104%; in the assay on UO-31 renal it was 94.2%; in the assay with TK-10 renal, 84%; with ACHN renal, 117%; with CAKI-1 renal it was 102%; in the assay with A498 renal it was 61.3%. Moreover, the growth with CCRF-CEM leukemia is 104%; in the assay on MOLT-4 leukemia, 102%.
